Records with an inconclusive call do not appear. The source made the active and inactive calls. Calls come from the whole dose curve; as a rule, active = well fitted inhibition curve with a large enough effect; inconclusive = small, poorly fitted or top-dose-only effect; inactive = no such curve, though single readings can be large or run the other way.
% is set by controls: 0 for no effect and ±100 for the full control effect.

The assay is described as follows: Primary qHTS for small molecule stabilizers of the endoplasmic reticulum resident proteome: Secreted ER Calcium Modulated Protein (SERCaMP) assay (AID 1508630). Conditions: SH-SY5Y GLuc-SERCaMP (Gaussia luciferase released on ER calcium loss) secretion, thapsigargin, luminescence; series mostly up to 38.4 µM; activity change, negative = inhibition: at the top concentration. In outline: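 The SH-SY5Y reporter protocol was run at 3 concentrations up to 38.3 uM (primary) or 11 concentrations (follow-up): 16 h compound, 100 nM thapsigargin for 4 h, then extracellular luciferase luminescence.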
In the case of `CN(C)c1ccc(C2Nc3ccc4ccccc4c3C3=C2C(=O)CC(C)(C)C3)cc1Br` (stereo not drawn), the “activity change, negative = inhibition” value was 10.6% (inactive).

Take `Cc1ccc2c(c1)C(=O)[C@@]1(O)CCN(c3ccccc3)C1=N2`: the “activity change, negative = inhibition” value is -18.5% (inactive).

Turning to `O=C(c1cc(Cc2n[nH]c(=O)c3ccccc23)ccc1F)N1CCN(C(=O)C2CC2)CC1`, the “activity change, negative = inhibition” value is 39.7% (inactive).

As to `O=C(Nc1ccc(F)c(C(F)(F)F)c1)Nc1nnc(-c2ccncc2)s1`, the “activity change, negative = inhibition” value was 10.7% (inactive).

As for `Cc1cccc(-c2nn(C(=S)Nc3ccccc3)cc2-c2ccnc3ccccc23)n1`, the “activity change, negative = inhibition” value was 11.5% (inactive).

As to `COc1ccc(CCN2CCN(CCCc3ccccc3)CC2)cc1OC`, the “activity change, negative = inhibition” value was 32% (inactive).

As for `Cn1c(=O)c(F)c(Nc2ccc(I)cc2F)c2c(=O)n(C[C@@H](O)CO)cnc21`, the “activity change, negative = inhibition” value was 0% (inactive).

Take `NC(=O)c1ccc(-c2nc(-c3ccc4c(c3)OCO4)c(-c3ccccn3)[nH]2)cc1`: the “activity change, negative = inhibition” value was -20.7% (inactive).

Consider `CC(C)c1onc(-c2c(Cl)cccc2Cl)c1COc1ccc(/C=C/c2cccc(C(=O)O)c2)c(Cl)c1`, for which the “activity change, negative = inhibition” value was -6.29% (inactive).

For the molecule `CS(=O)(=O)c1ccc(C(=O)Nc2ccc(Cl)c(-c3ccccn3)c2)c(Cl)c1`, the “activity change, negative = inhibition” value was 22.5% (inactive).

In the case of `Cc1cc2c(F)c(Oc3ncnn4cc(OC[C@@H](C)O)c(C)c34)ccc2[nH]1`, the “activity change, negative = inhibition” value was 0% (inactive).

With `COc1cc(F)c(F)c(Nc2ccc(I)cc2F)c1NS(=O)(=O)C1(C[C@H](O)CO)CC1`, the “activity change, negative = inhibition” value was 0% (inactive).

With `O=C(Nc1cccnc1)N1CCC(Cc2cccc(Oc3ccc(C(F)(F)F)cn3)c2)CC1`, the “activity change, negative = inhibition” value was -46.8% (inactive).

Source of the values: PubChem BioAssay (NCATS).
